Among all 340,000 compounds or so, fewer than 10 were called active. The call rests on the fitted dose curve; in most records, active means well fitted inhibition curve with a large enough effect in the main read-out, with a control signal flat (not every such curve was filed as active); inconclusive means small, poorly fitted or top-dose-only effect, or effect the other way, or a change in a side signal; inactive means no such curve, though single readings can be large or run the other way. These entries were drawn from the full list.
Target: Tumor susceptibility gene 101 protein (Homo sapiens) (UniProt Q99816)
Sequence (Q99816 whole entry, looked up): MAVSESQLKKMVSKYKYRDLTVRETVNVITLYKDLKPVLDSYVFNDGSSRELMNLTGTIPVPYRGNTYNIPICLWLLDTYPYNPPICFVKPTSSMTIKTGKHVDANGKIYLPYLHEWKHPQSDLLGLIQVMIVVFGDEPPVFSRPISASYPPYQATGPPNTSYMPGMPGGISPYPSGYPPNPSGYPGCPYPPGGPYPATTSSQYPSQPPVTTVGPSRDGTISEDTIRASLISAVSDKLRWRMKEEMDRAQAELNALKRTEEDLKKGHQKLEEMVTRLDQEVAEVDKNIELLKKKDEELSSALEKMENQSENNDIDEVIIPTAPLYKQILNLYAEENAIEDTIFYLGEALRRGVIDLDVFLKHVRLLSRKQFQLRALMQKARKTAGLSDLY
Test: qHTS Assay for Iinhibitors of HIV-1 Budding by Blocking the Interaction of PTAP/TSG101; further: % of control where 0% means no effect
Settings: Fluorescence polarization, FITC-PTAP peptide / Tsg101 binding; series mostly up to 115 µM; activity change, negative = inhibition: at the top concentration
Text: NIH Molecular Libraries Probe Production Network [MLPCN] NIH Chemical Genomics Center [NCGC] MLPCN Grant: 1 R03 MH087464-01A1 PI Name: Dr. Eric Freed, NCI NCGC Assay Overview: Stages of the HIV-1 replication cycle, specifically virus assembly and release, provide underexploited targets for the development of novel antiviral inhibitors. The late stages of HIV-1 replication are mediated by the Gag precursor protein, Pr55Gag. Expression of Pr55Gag is both necessary and sufficient for the production of virus-like particles from Gag-expressing cells. The Gag protein hijacks key host proteins involved in endocytic machinery of the host cell to promote endosomal processing and viral budding. The budding process requires a direct interaction between a […] (PTAP) motif in the p6 domain of Gag and the cellular endosomal sorting protein known as Tsg101. In this way, the Gag PTAP motif promotes the host cells to recruit viral particles to the plasma membrane where the new viral particles are released, effectively turning the host cells into viral factories. A fluorescence anisotropy assay has been developed to quantitatively measure the PTAP-Tsg101 interaction which can be used to screen for inhibitors of this interaction.
NCGC Assay Protocol Summary: Two uL of the Tsg101 binding domain in buffer (10 mM HEPES pH 7.5; 0.15 M NaCl, 0.01% Tween 20; 3 mM EDTA;0.1 mM TCEP) was dispensed into Greiner black MB 1536-well plates (final concentration 10 uM). Then, 23 nL of compounds or DMSO were delivered to each well using a pin tool. Finally, 2 uL of a FITC-labeled peptide containing the PTAP motif (1) in the same buffer was dispensed (50 nM final concentration) and the binding was allowed to proceed for 20 min. at r.t. Fluorescent polarization was determined using FITC excitation and polarized emission filters on a Perkin Elmer Viewlux. Keywords: Tsg101, PTAP, Gag, HIV, fluorescent polarization, MLSMR, MLPCN, NIH Roadmap, qHTS, NCGC

Activity change, negative = inhibition, inactive:
Cc1cc(C)cc(-c2nnc(SCC(=O)NC3CC3)o2)c1 -1.42%
CCc1cccc(C)c1NC(=S)N(CCCN1CCN(C)CC1)Cc1cccs1 0.428%
COc1cccc(NC(=O)Cn2c3ccc(F)cc3c3nc4n(c(=O)c32)CCS4)c1 -1.9%
O=S(=O)(NN=C1CCCCCCC1)c1ccc(Br)cc1 -4.04%
Cn1c2ccccc2n2c(=O)c(=O)n(CC(=O)c3ccc(F)cc3)nc12 -8.82%
CCOc1ccc(NC(=O)COc2ccc(C(=O)N3CCC(C(N)=O)CC3)cc2OC)cc1 -2.07%
CC(NS(=O)(=O)c1ccccc1)c1n[nH]c(=S)n1-c1ccccc1 (stereo not given) -0.439%
O=C(O)C1CCCCC1C(=O)N1CCN(S(=O)(=O)c2ccc(F)cc2)CC1 (stereo not given) -1.03%
COc1ccc(OCc2n[nH]c(=S)n2N)cc1 -2.95%
Cc1ccccc1-n1cc(CNC(=O)CC2C(=O)NCCN2C/C=C/c2ccccc2)cn1 (stereo not given) -0.0281%
CN1CCCN(C(=O)C2CCCCC2)CC1 1.06%
CCc1nc(SCC(=O)Nc2ccccc2OC)n[nH]1 -2.89%
CC(=O)N(CN1C(=O)C2CC=CCC2C1=O)c1cccc(Cl)c1 (stereo not given) -7.15%
O=C(O)CCN(Cc1ccccc1)S(=O)(=O)c1c(Cl)cccc1Cl -5.83%
CSc1nc2nc(-c3cccc(C(F)(F)F)c3)ccn2n1 -3.61%
CC(=O)n1cc([C@@H]2C=C(C(=O)N3CCN(Cc4ccc5c(c4)OCO5)CC3)O[C@H](OCc3ccc(CO)cc3)C2)c2ccccc21 -8.1%
CC(=O)N1CCOc2ccc(S(=O)(=O)N3CCC(C(=O)Nc4ccccc4F)CC3)cc21 -0.326%
COc1ccc(Cl)cc1NS(=O)(=O)c1cccc(C(=O)NCC2CCCO2)c1 (stereo not given) 0.431%
CC1=C2C(=O)OC(c3ccoc3)C2(C)CCC1 (stereo not given) -4.59%
C/C(=N\N1CCN(Cc2ccc(C)cc2)CC1)c1ccco1 -3.85%
O=C1CCC(=O)N1CCOP1(=O)COc2ccccc2OC1 2.82%
O=C1c2ccccc2NC(c2ccccc2O)N1NS(=O)(=O)c1ccccc1 (stereo not given) -1.04%
COc1cccc(C(=O)Nc2cc3c(cc2Br)OCCCO3)c1 -0.834%
COc1ccccc1C(=O)Nc1ccnn1C1CCN(C(=O)C(C)(C)C)CC1 -1.4%
O=C(CCSc1ccccc1)NCCSc1ccccn1 -1.87%
CCCCC(=O)NC(c1ccc(OC)c(OC)c1)c1ccc2cccnc2c1O (stereo not given) -0.51%
CN(C)CCNC(=O)c1ccc(Cl)c2cc3ccccc3nc12 -5.17%
CCCCN(C(=O)CSCC(=O)Nc1ccc(OC)cc1)c1c(N)n(CCC)c(=O)[nH]c1=O -0.275%
C=CCN1C(=O)C(Cc2ccc(OCC)cc2)SC1=Nc1ccc(C(=O)O)cc1 (stereo not given) -2.96%
O=C(O)CN(Cc1ccco1)S(=O)(=O)c1ccc(F)cc1 -0.137%
CCN(CC)S(=O)(=O)c1cccc(NC(=O)c2ccc(S(=O)(=O)N3CCCC3)cc2)c1 -3.29%
CC(NCCO)C(=O)C12CC3CC(CC(C3)C1)C2 (stereo not given) -5.36%
COCCNC(=O)C(OC(=O)c1cccs1)c1ccc(F)cc1 (stereo not given) -1.42%
O=C1NC(Nc2nc3ccccc3s2)(C(F)(F)F)C(=O)N1C1CCCCC1 (stereo not given) -3.48%
COC(=O)c1cc(NC(=O)CC2C(=O)NCCN2C(=O)c2ccc(F)cc2)cc(C(=O)OC)c1 (stereo not given) -6.53%
Cc1occc(=O)c1OCc1c(Cl)cccc1Cl -1.89%
CCCCc1ccc(NS(=O)(=O)c2cccc(C(=O)N3CCCN(C)CC3)c2)cc1 -4.27%
CCC(=O)N1c2ccc(S(=O)(=O)NCc3ccco3)cc2CC1C (stereo not given) -2.03%
Cc1nnc(SCCCCSc2nnc(C)c(=O)[nH]2)[nH]c1=O -1.02%
CCOC(=O)c1cccc(NC(=O)CCc2nnc3ccc(N4CCOCC4)nn23)c1 -10.9%
CCCC[C@H]1COCCS(=O)(=O)N1Cc1cccc(Cl)c1 1.87%
C/C=C/c1ccc(OCC(=O)NNC(=O)CN(C)S(=O)(=O)c2ccc(C)cc2)c(OC)c1 -5.6%
CC(C)(C)c1cc(NC(=O)NN2CCOCC2)nn1-c1c(Cl)cc(Cl)cc1Cl -4.53%
COc1ccc(OC)c(C(O)c2nc3ccccc3n2C)c1 (stereo not given) 0.975%
NC(=O)C1(N2CCCC2)CCN(Cc2ccccc2)CC1 -2.04%
CCOC(=O)C1CN(S(=O)(=O)c2ccc(F)cc2)C1 -0.508%
CC(C)(C)n1cnnc1Sc1ccc([N+](=O)[O-])cn1 -5.76%
O=C(COC(=O)/C=C/c1cccc(Cl)c1)NCc1cccs1 -1.32%
Cc1onc(-c2c(F)cccc2Cl)c1C(=O)Nc1cccc(S(=O)(=O)N2CCCCC2)c1 -3.61%
CSc1sc(C(=O)NC(=O)NCc2cccnc2)c(C)c1-c1ccon1 -1.8%
Cc1nn(-c2ccccc2)c2c1C(c1cccc([N+](=O)[O-])c1)N(c1ccccc1)C(=O)N2 (stereo not given) -1.94%
CC1(C)C2CCC13CS(=O)(=O)NC3C2 (stereo not given) -2.1%
Cc1nc(Nc2ccccc2C)c2cnn(C)c2n1 -1.3%
O=C1N[C@@H](Cc2ccccc2)C(=O)N2[C@@H]3N(S(=O)(=O)c4ccc(F)cc4)c4ccccc4[C@]3(Br)C[C@@H]12 0.056%
CCC1=C(OC(=O)N(CC)CC)N2C(=O)OC(=NCC3CC3)[C@]2(C)[C@H]2C1=CC[C@H]1C(=O)N(CC(=O)OC)C(=O)[C@H]12 -10.6%
CC(C)N1CCc2c(sc(NC(=O)Cc3ccccc3)c2C#N)C1 -2.3%
C#CCCCc1nc2ccccc2c(=O)n1N -1.38%
CCCCN1CC(CO)Oc2cccc(F)c2S1(=O)=O (stereo not given) -5.79%
CCCc1nc(SCC(=O)Nc2ccccc2OC)c2c(=O)n(C)c(=O)n(C)c2n1 0.785%
CC(=O)Nc1cccc(NC(=O)CSc2nccn2Cc2ccc(F)cc2)c1 -2.24%
N#Cc1cccc(OC(=O)c2ccc3c(=O)n4c(nc3c2)CCC4)c1 -3.21%
CSc1ccccc1NC(=O)CN(C)CC(=O)Nc1cccc(Br)c1 0.804%
CN(C)/C(=N\OC(=O)c1ccccc1)c1nonc1N -1.1%
CCOc1ccc(NC(=O)[C@H](C)NC(=O)C2CC(=O)N(c3ccc(OC)cc3)C2)cc1 (stereo not given in full) -2.26%
COc1cc(C2NC(=O)NC(c3ccccc3)=C2C(C)=O)c(Br)cc1OCC(N)=O (stereo not given) 1.51%
Cc1ccc(C(NC(=O)N2CCCC2)C(Cl)(Cl)Cl)cc1F (stereo not given) 0.175%
CCn1c(CC(=O)Nc2ccccc2C)nnc1SCC(=O)NC1=NCCS1 0.499%
Cc1cccc(-n2c(Cc3cc(=O)[nH]c(=O)[nH]3)nnc2SC(C)C)c1 -3.65%
Cc1ccccc1C(=O)N1CCC(C(=O)Nc2ccc(S(=O)(=O)N(C)C(C)C)cc2)CC1 -5.76%
Cc1no[n+]([O-])c1COc1ccccc1/C=C1\NC(=S)NC1=O -1.51%
Cc1coc2cc3oc(=O)c(CCC(=O)O)c(C)c3cc12 -1.58%
CC(C)Cc1nnc(N)s1 0.822%
Cc1ccc2c(c1)N(CC(=O)NCCCN1CCCCC1)C(=O)c1cccnc1O2 -3.98%
CC1CC(C)CN(C(=O)CCNC(=O)Cn2cnc3ccccc3c2=O)C1 (stereo not given) -3.52%
O=C(Cc1ccc(S(=O)(=O)N2CCOCC2)s1)NCCOc1ccccc1F -3.13%
O=C(COc1ccc2c(c1)CCC2)N1CCN(c2ccc(F)cc2)CC1 -4.81%
CN(C)c1ccc(Nc2c3c4c(cccc4n(C)c2=O)C(=O)c2ccccc2-3)cc1 -12.6%
CC(Cc1cccs1)NC(=O)c1cccc(Cl)c1 (stereo not given) -2.64%
O=C(Cc1ccc([N+](=O)[O-])cc1)NCCc1ccc2c(c1)OCO2 0.815%
CCC(CC)C(=O)Nc1c2c(nn1-c1ccc(C)cc1)CS(=O)(=O)C2 -0.386%
CCCC1(C(=O)OCC)NC(c2ccc(N(C)C)cc2)C2C(=O)N(c3ccc4c(c3)OCCO4)C(=O)C21 (stereo not given) -5.54%
COc1cc2c(cc1CNC[C@H]1O[C@@H](n3cnc(C(N)=O)n3)[C@H](O)[C@@H]1O)OCO2 -0.393%
COc1ccc(/C=C/C2=CC(C)(C)NC(=S)N2)c(OC)c1 -5.34%
O=C(NC1CCN(C(=S)Nc2ccc(Cl)cc2)CC1)C1CCCCC1 -2.49%
N#CC1(NC(=O)COC(=O)CSc2ccc(F)cc2)CCCCC1 -0.309%
CC(=O)c1ccc(Cc2ncc(C(F)(F)F)cc2Cl)s1 -2.94%
COc1ccc(-c2cc(C(F)(F)F)n3nc(C(=O)N4CCOCC4)c(Cl)c3n2)cc1 -1.7%
Cc1ccsc1C1C(C#N)=C(N)OC2=C1C(=O)CC(C)C2 (stereo not given) -6.04%
O=[N+]([O-])c1cccc(S(=O)(=O)N2CCCCCC2)c1 -4.08%
CC(C)c1ccc(S(=O)(=O)N2CCC3(CC2)OCCO3)cc1 5%
O=C(CN1C(=O)NC2(CCCC2)C1=O)NCC1CCCO1 (stereo not given) -0.821%
NC(=O)c1ccc(CN2CCC(Cc3ccccc3)CC2)cc1 -4.25%
O=C(N/C(=C\c1ccc(O)cc1)C(=O)N1CCCCC1)c1ccccc1 -4.56%
O=C(O)C1C2C=CC(O2)C1C(=O)NCCc1cccc(Cl)c1 (stereo not given) -2.45%
CC1=C(C(=O)N(C)C)C(c2ccccc2OC(F)F)NC(=O)N1 (stereo not given) -2.19%
Cn1c2ccc(F)cc2c2nnc(NN)nc21 -1.99%
CC(C)Oc1ccc(CCc2n[nH]c(=S)n2Cc2ccccc2)cc1 -8.46%
CCc1nnc(NC(=O)CSc2nc3ccccc3c(=O)n2CCCOC)s1 -4.64%
O=C(Nc1ccc(-n2cccn2)cc1)C1CCN(Cc2ccsc2)CC1 -0.259%
CCOC(=O)C1Nc2ccc(C(F)(F)F)cc2C2C=CCC12 (stereo not given) -7.44%
